This is an account of results in PubChem BioAssay (NCI).

Compounds without any hit were thinned out: in the full panel of roughly 83,000, 20% have a hit.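 A percent growth of 40 corresponds to 60% growth inhibition; 0 means no net growth; -100 means all cells died. Active threshold: below 10.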 Values without a mark were called inactive. Activity calls are given as the source filed them.

Common to all, as to test: NCI-60 one-dose screen, 48 h (100 = growth as untreated, 0 = no growth, -100 = all killed)
Common to all, as to details: 10 µM

Assay [1] has as its system SK-MEL-2 melanoma.
The test system of assay [2] is SN12C renal.
Assay [3] deals with UO-31 renal.
Assay [4] concerns ACHN renal.
The subject of assay [5] is CAKI-1 renal.
For assay [6], the system named is A498 renal.
For assay [7], the system named is CCRF-CEM leukemia.
The test system of assay [8] is MOLT-4 leukemia.
Assay [9] has as its system TK-10 renal.

For the molecule `Oc1ccccc1-c1nnc(Cn2c(Cc3cccc4ccccc34)nc3ccccc32)o1`, the growth is 83.1% in assay [1]; 94.5% in [2]; 63% in [3]; 93.9% in [4]; 94.3% in assay [5]; 106% in [6]. Further, the values for the growth in [7] and in assay [8] were 99.4% and 90.9%, respectively.
On to `CC(C)=C1CCC(C)C/C1=N\N=C(N)N` (configuration not stated), for which the growth is 102% in [1]; 81.3% in assay [3]; 98.3% in [9]; 105% in assay [4]; 93.3% in assay [5]; 88.6% in assay [6]. For the same molecule, the growth in assay [7] was 86.9%.
`N#CN1CC[C@H](C(=O)Nc2ncc(-c3ccccc3)s2)C1`: the growth in [1] is -43.8% (active); in assay [3], 7.47% (active); in [9], -30.9% (active); in assay [4], 4.65% (active); in assay [5], 9.65% (active); in assay [6], -47% (active). In addition, the growth is 9.27% (active) in assay [7] and -19.7% (active) in [8].
`CC(=O)N(O)c1ccc(/C=C/c2ccccc2)cc1`: the growth in assay [1] is 92.7%; in [2], 26.5%; in [3], -30.8% (active); in assay [4] it was -18.1% (active); in assay [5], 0.955% (active); in assay [6], -78.8% (active). Also, the growth in assay [7] was 26.5%; in assay [8], 41.8%.
`O=C(NCc1cn(Cc2cccc(Oc3ccccc3)c2)nn1)c1cccnc1Nc1ccccc1`: the growth in [1] is 55.1%; in assay [2], 50.2%; in [3], 54.4%; in assay [4], 54.5%; in [5], 48.1%; in assay [6], 19.7%. The growth in [8] is 38%.
Regarding `CCc1c(C)[nH]c(=O)c(C(N)=O)c1C#N`, the growth in [1] is 96.3%; in [3] it was 93.5%; in [9], 91.9%; in assay [4], 102%; in [5] it was 96.3%; in assay [6] it was 105%. For the same molecule, the growth in assay [7] is 99%.
As to `O=S(=O)(NCl)c1ccccc1`, the growth in assay [1] was 109%; in assay [2], 106%; in assay [3] it was 83.1%; in [4], 105%; in assay [5], 94.7%; in [6] it was 97.5%. Further, the values for the growth in assay [7] and in assay [8] were 92.5% and 98.3%, respectively.
For `COc1cc2ccnc(C=O)c2cc1OC`, the growth was 83.2% in [1]; 13.8% in assay [3]; 50.4% in [9]; 51.2% in assay [4]; 47.5% in assay [5]; 111% in assay [6]. For the same molecule, the growth in [7] was -3.23% (active).
`Cc1cccc2c1O/C(=C\c1ncc([N+](=O)[O-])n1C)C2=O`: the growth in assay [1] is -45.3% (active); in assay [3], -38.9% (active); in assay [9], -34.3% (active); in assay [4] it was 4.76% (active); in assay [5], -29.7% (active); in [6] it was -72.7% (active). Further, the growth in assay [7] is 5.23% (active).
In the case of `N=C(N)c1ccc(-c2ccc(-c3ccccc3)s2)s1`, the growth in [1] is -77.7% (active); in assay [2], -74.9% (active); in assay [3], -74.1% (active); in assay [9] it was -61.7% (active); in [4], -82.6% (active); in assay [5], -59.4% (active). In addition, the growth in [7] was -49.4% (active); in assay [8] it was -55.9% (active).
With `CCOC(=O)c1sc(Nc2ncccn2)nc1-c1ccccn1`, the growth in [1] was 60.4%; in assay [2], 92%; in [3] it was 62.4%; in assay [4], 88.4%; in assay [5] it was 57.2%; in assay [6] it was 90.2%. Further, the growth in assay [7] was 46.2%; in [8], 73.1%.
For the molecule `NC1CCC(Nc2nc(NCc3ccc(-c4cccs4)nc3)c3ncn(C4CCCC4)c3n2)CC1` (configuration not stated), the growth in assay [1] was -76.8% (active); in assay [3], 9.49% (active); in [4], -3.38% (active); in [5], 15.3%; in assay [6] it was -78.5% (active); in assay [7] it was -2.89% (active).
As to `Cc1cc(OI)c(C(C)C)cc1-c1cc(C(C)C)c(OI)cc1C`, the growth was 80.7% in [1]; 83.5% in assay [3]; 97.3% in assay [9]; 96% in assay [4]; 95.1% in assay [5]; 85.4% in [6]. Moreover, the growth in assay [7] is 98.3%; in [8], 86.8%.
Take `COC(=O)[C@]12CC[C@@H](C)[C@H](C)[C@@H]1C1=CC[C@@H]3[C@@]4(C)CC(=O)[C@H](O)[C@@](C)(CO)[C@@H]4C(=O)C[C@@]3(C)[C@]1(C)CC2`: the growth in assay [1] is -4.44% (active); in assay [3] it was -75.4% (active); in [4] it was -51.5% (active); in assay [5] it was -66.4% (active); in assay [6] it was -11.3% (active); in assay [7], -13.7% (active). For the same molecule, in assay [8], the growth is -31.8% (active).
With `O=c1cc(CSc2nnc(-c3ccccc3)n2-c2ccc(F)cc2)c2ccc3ccccc3c2o1`, the growth in assay [1] is 79.7%; in assay [3], 65.6%; in assay [9] it was 104%; in assay [4] it was 99%; in assay [5], 88.6%; in [6], 118%. Besides, the results for the growth in assay [7] and in [8] were 108% and 82.7%, respectively.
For `O=C(COCc1c(-c2ccccc2)no[n+]1[O-])Nc1nc(-c2ccc(Cl)cc2)cs1`, the growth was 105% in [1]; 80.8% in assay [3]; 113% in assay [9]; 112% in assay [4]; 105% in assay [5]; 97.9% in assay [6]. The growth in [7] is 90.5%; in assay [8] it was 102%.
`CC(Oc1ccc(Cl)cc1)c1ccccc1` (configuration not stated): the growth in [1] is 112%; in assay [3], 77.6%; in assay [9], 106%; in [4], 125%; in assay [5] it was 96.5%; in [6], 119%. For the same molecule, the growth in [7] was 94.1%; in [8], 87.3%.
`COc1ccc(C(C)=O)cc1N1C(=O)C2C(C1=O)C1(c3ccccc3)C(=O)C2(c2ccccc2)C(c2ccc(C)cc2)=C1c1ccc(C)cc1` (configuration not stated): the growth in assay [1] was -0.955% (active); in assay [3], -4.71% (active); in [9], 13.7%; in assay [4], 23.1%; in assay [5] it was 6.11% (active); in [6] it was 54.1%. Besides, the growth was 8.66% (active) in [7] and 12.6% in [8].
`C[C@@H]1C(=O)N(C[C@H](Cc2ccccc2)NC(=O)OCc2ccccc2)[C@]1(Cc1ccccc1)C(=O)OCc1ccccc1`: the growth in [1] is 42.9%; in [3], 16.4%; in [9], 29.1%; in assay [4], 32.2%; in assay [5], 32.2%; in [6] it was 37.7%. In addition, the results for the growth in assay [7] and in assay [8] were 52.6% and -0.259% (active), respectively.
Regarding `O=C1CC[C@@H](C(=O)N[C@H]2CSSC[C@@H](C(=O)N/C=C/c3ccc(O)cc3)NC(=O)[C@H](Cc3ccccc3)NC(=O)[C@@H]3CCCN3C(=O)[C@@H]3CCCN3C2=O)N1`, the growth in assay [1] is 93.5%; in [3] it was 101%; in [9], 94.8%; in assay [4], 100%; in assay [5], 96.5%; in assay [6], 108%. Further, the growth in [7] was 68%; in [8] it was 88.9%.
For `O=C(c1ccccc1)C(Nc1ccccc1)c1ccccc1` (configuration not stated), the growth in assay [1] is 90.9%; in [3] it was 66.9%; in [9], 93.6%; in assay [4], 89.2%; in assay [5], 87.3%; in assay [6] it was 94.6%. The figures for the growth in assay [7] and in assay [8] were 94.1% and 90.8%, respectively.
Take `NC(N)=NS(=O)(=O)c1ccc(Nc2ccc3nnc(-c4ccncc4)n3n2)cc1`: the growth in assay [1] was 131%; in assay [3], 78.6%; in [9], 112%; in [4], 101%; in [5], 106%; in assay [6], 95.5%. Moreover, the growth is 109% in assay [7] and 101% in assay [8].
For the molecule `Nc1ncncc1-c1ccc(F)cc1`, the growth in assay [1] was 132%; in assay [3], 103%; in assay [9] it was 116%; in assay [4], 108%; in assay [5], 98.5%; in [6], 95.2%. The growth is 109% in assay [7] and 98.4% in assay [8].
For the molecule `COc1cccc(C(=O)NNc2nc(N3CCOCC3)nc(N3CCN(C(c4ccccc4)c4ccccc4)CC3)n2)c1`, the growth in assay [1] was 85.3%; in assay [3], 39.7%; in assay [9], 86.7%; in [4], 76.3%; in [5], 44.7%; in [6] it was 51.3%. The growth in assay [7] is 85.1%; in [8], 63.2%.
Take `COc1cccc(C(=O)NNc2nc(N3CCN(C4CCCCC4)CC3)nc(N3CCN(C(c4ccccc4)c4ccccc4)CC3)n2)c1`: the growth in assay [1] is 87.3%; in [3], 32.9%; in [9] it was 46.1%; in [4] it was 70.2%; in assay [5], 59.4%; in [6], 49.2%. Further, the results for the growth in assay [7] and in assay [8] were 39.9% and 15.5%, respectively.
